PostGolgi yeast: growth inhibition of a yeast mutant, post-Golgi transport screen | post-Golgi transport phenotypic cell assay | inhibition, % at 10 µM | hit rate 0.9% among 98,000 | AID 739;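 also: yeast cells grown in 1536-well plates; yeast grown about 18 h at 30C before absorbance read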
CYP2C9 activ: activators of human CYP2C9; P11712; AID 1024; activation factor at 5 µM; hit rate 1.4% among 96,000; recombinant CYP2C9, luciferin-H conversion, luminescence; stronger effect = higher value; factor 1 = untreated enzyme, 0 = blocked;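 active = activation factor of 2 or more for CYP2C9 at a 5 µM dose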;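 also: 0 = sulfaphenazole-blocked wells and 1 = vehicle-only wells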
Target sequence (P11712 whole entry, looked up): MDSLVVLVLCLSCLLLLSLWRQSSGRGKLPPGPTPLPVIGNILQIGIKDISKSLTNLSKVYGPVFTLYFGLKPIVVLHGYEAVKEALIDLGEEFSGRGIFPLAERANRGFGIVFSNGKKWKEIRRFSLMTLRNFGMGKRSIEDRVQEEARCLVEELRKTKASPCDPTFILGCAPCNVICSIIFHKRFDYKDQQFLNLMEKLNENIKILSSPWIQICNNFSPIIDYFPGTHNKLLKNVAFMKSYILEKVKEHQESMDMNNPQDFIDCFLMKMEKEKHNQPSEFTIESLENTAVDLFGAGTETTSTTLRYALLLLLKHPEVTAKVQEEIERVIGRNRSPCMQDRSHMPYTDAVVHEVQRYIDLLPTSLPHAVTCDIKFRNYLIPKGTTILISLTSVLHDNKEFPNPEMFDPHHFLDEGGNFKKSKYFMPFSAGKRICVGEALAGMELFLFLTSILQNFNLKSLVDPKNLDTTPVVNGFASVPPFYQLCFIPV
PostGolgi ctrl: yeast control strain growth, post-Golgi counter-screen. inhibition, % at 10 µM. hit rate 5% among 98,000. efflux-deficient yeast background strain, growth absorbance A615, 16 h
CYP2C9 inh: inhibitors of human CYP2C9; CYP2C9 Supersomes, luciferin-H conversion, luminescence; inhibition, % at 5 µM; hit rate 20% among 96,000;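 active = blocking of liver enzyme CYP2C9 beyond about 50% at 5 µM, limit read from the data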
CYP2C19 inh: blocks human cytochrome P450 2C19; P33261; CYP2C19 Supersomes, luciferin-H EGE luminescence, 30 min; inhibition, % at 5 µM; hit rate 21% among 96,000;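 active = CYP2C19 inhibition above a set limit at 5 µM in the primary screen, cut at about 50% in these data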;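 also: plate controls were negative control wells for no effect and 2.5 mM tranylcypromine positive control for full effect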
CYP2C19 act: activators of human cytochrome P450 2C19. recombinant CYP2C19, luciferin-H EGE luminescence; stronger effect = higher value; 0 = fully inhibited enzyme, 1 = untreated enzyme. activation factor at 5 µM. 96,000 tested, under 10 active;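 active = activation factor of at least 2 at 5 µM in the primary screen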;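 also: 0 = wells with 2.5 mM tranylcypromine and 1 = vehicle-only wells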
* = called active by the depositor; . = no result shown. Shown are actives, neighbours in structure and some others; about 32% of the full set was active somewhere. Rule as the data show it, unless noted: active = inhibition above about 30%; inactive = the rest.

SMILES	PostGolgi yeast	CYP2C9 activ	PostGolgi ctrl	CYP2C9 inh	CYP2C19 inh	CYP2C19 act
COc1cc(NC(=O)CCCC(=O)OCC(F)(F)C(F)F)nc(OC)n1	-1	1.3	10	-32	76*	0.2
CN(C)c1nc(SCc2ccccc2)nc(N2CCOCC2)n1	-21	0.9	7	9	33	0.7
COC(=O)c1ccc(NC(=O)CN2C(=O)CNC2=O)cc1	-4	0.9	8	13	-8	1.1
Cc1cccc(-n2c(N)cc(=O)nc2SCC(=O)Nc2nnc(C)s2)c1	-2	1	9	1	-39	1.4
Cc1noc(C)c1CSc1nc2sc(C)c(C)c2c(=O)n1-c1ccccc1	-10	0.5	4	50*	-3	1
Cc1ccc(Oc2nnc(-c3ccccc3)c3ccccc23)cc1	-17	0.4	-2	58*	8	0.9
Cc1ccsc1C(=O)Nc1ccc(C(=O)O)cc1	0	0.4	-6	57*	92*	0.1
O=C(c1cccnc1)N1CCN(Cc2ccc3c(c2)OCO3)CC1	-8	1.1	5	-12	40	0.6
C=CCNC(=O)C1CC(=O)N(c2ccc(OCC(=O)Nc3ccccc3)cc2)C1 (stereo not drawn)	-6	0.4	8	55*	19	0.8
O=C(c1cc2ccccc2o1)N1CCN=C1SCc1cccnc1	-3	0.5	11	52*	30	0.7
CC(C)(C)c1csc(NC(=O)CSc2nc3ccccc3c(=O)[nH]2)n1	-3	0.1	12	94*	67*	0.3
CCOC(=O)C1C(=O)CC(C)(O)C(C(=O)OCC)C1c1ccccc1OC (stereo not drawn)	-4	1.1	7	-10	-4	1
O=C(Cn1c(=O)sc2ccccc21)Nc1ccccc1C(=O)O	-5	0.2	-2	85*	-13	1.1
Cc1[nH]n(CCC#N)c(=O)c1CC(=O)N1CCN(c2ccccc2)CC1	-2	1.3	-11	-26	-14	1.1
CCC(C)NC(=O)C1CCN(S(=O)(=O)c2cccs2)CC1 (stereo not drawn)	-3	0.5	3	52*	5	1
CCc1nc(SCC(=O)Nc2nccs2)c2oc3ccccc3c2n1	-5	0.2	1	76*	38	0.6
COc1ccc(C)cc1NC(=O)CSc1nnc(-c2ccco2)n1Cc1ccco1	-2	0.8	16	20	27	0.7
Cc1ccccc1-c1nnc(SCC(=O)Nc2ccc(Cl)cc2)n1N	12	0.3	13	70*	54*	0.5
Cc1oc(C)c2c(=O)ccc3c(c12)OC(N)=C(C#N)C3c1ccc(F)cc1 (stereo not drawn)	-1	0.7	-5	35	50*	0.5
C=CCNC(=O)c1ccccc1NC(=O)Nc1ccccc1	-3	0.7	5	34	50	0.5
CCOC(=O)c1c(NC(=O)CSc2nc3ccccc3s2)sc(C(C)=O)c1C	-1	0.2	-6	78*	29	0.7
C=CCSC1=C(C#N)C(c2ccccc2)CC(=O)N1 (stereo not drawn)	-1	0.3	4	65*	80*	0.2
COc1ccc(CC(=O)N2CCCC(C)C2)cc1 (stereo not drawn)	7	1.1	9	-10	50	0.5
Cc1c(OC(=O)CNC(=O)OC(C)(C)C)ccc2c3c(c(=O)oc12)CCC3	4	2.7*	4	-173	41	0.6
O=C(NCc1cccs1)C1CCCN(c2nc3ccccc3o2)C1 (stereo not drawn)	13	0.9	42*	13	39	0.6
SMILES	PostGolgi yeast	CYP2C9 activ	PostGolgi ctrl	CYP2C9 inh	CYP2C19 inh	CYP2C19 act
COc1ccc(S(=O)(=O)NCCSC(C)(C)C)cc1	3	0.8	4	16	96*	0
CSC1=C(C#N)C(c2ccccc2C)C(C#N)=C(N)N1 (stereo not drawn)	2	0	50*	99*	86*	0.1
Cc1cc(NC(=O)CSc2nnc(-c3ccc(Br)o3)n2Cc2ccccc2)no1	6	0.3	11	66*	58*	0.4
CC1(C)Cc2c(C#N)c(OCC(=O)c3ccc(Cl)cc3)nc(-c3ccoc3)c2CO1	-9	0.6	11	38	79*	0.2
COC(=O)CCCC(=O)Nc1c(F)c(F)c(F)c(F)c1F	-1	0.9	1	7	9	0.9
COc1ccc(-c2noc(CCCOc3ccc(Cl)cc3Cl)n2)cc1	-7	1.2	-1	-23	2	1
